The text below walks through data of PubChem BioAssay (NCATS).

This is one part of the list. Results filed as inconclusive are left out. Unmarked numbers belong to inactive results. Activity calls are given as the source filed them. Calls come from the whole dose curve; as a rule, active = well fitted cell-killing curve with a large enough effect; inconclusive = small, poorly fitted or top-dose-only effect, or effect the other way; inactive = flat fitted curve, though single readings scatter.
% is set by controls: 0 for no effect and ±100 for the full control effect; potency is the fitted concentration of half-maximal effect.

This assay in a line: Cell viability qHTS assay in S16 Pmp22-F2sN cells - Confirmatory screen (AID 1508641). The note with it: S16 Schwann cells viability, CellTiter-Glo ATP luminescence, 24 h; series mostly up to 57.5 µM; activity change, negative = viability loss: at the top concentration. From the text: Assay Provider: Jim Inglese Ph.D. National Center for Advancing Translational Science, National Institutes of Health, Rockville, MD CMT is a heterogeneous group of neurological disorders that affect approximately 1 in 2,500 people. In particular, the most common form of CMT, CMT1A is genetically linked to the duplication of the PMP22 gene which leads to Schwann cell overexpression, thus manifesting itself as a typical case of dose-sensitive diseases. To identify small molecule compounds that can mediate the expression of PMP22 we developed a phenotypic assay screening strategy by utilizing genome editing techniques to construct Schwann cell lines containing novel reporter technology to monitor the transcriptional or translational regulation of PMP22. For high sensitivity we use a bioluminescent reporter system embedded in the 3' UTR of the PMP22 gene (S16(c9) Pmp22-F2sN) to identify compounds that inhibit gene expression. […] We can further discriminate the effect of all transcriptionally active molecules on PMP22 translation or stability with an assay that incorporates a short NLuc peptide (HiBiT) at the C-terminus of expressed PMP22 (S16(f8) PMP22-HiBiT) allowing alpha complementation and luminescence detection of membrane-associated PMP22 protein. These assays were screened against the NCATS Sytravon Library Collection. Miniaturization of these assays to 1536-well plate format for quantitative high throughput screening (qHTS) yielded rich data sets immediately from the qHTS assay (S16(c9) Pmp22-F2sN), when compared with data from a cell viability assay (Cell TiterGlo) to identify compounds that decreased the output signals through cellular toxicity to streamline the selection process of actives for subsequent characterization using the HiBiT assay (S16(f8) PMP22-HiBiT).
Cell viability assay in S16 Pmp22-F2sN cells PROTOCOL TABLE (format as described by Inglese J, Shamu CE and Guy RK. 2007) SEQUENCE No. (e.g., 1, 2, 3, etc.); PARAMETER (e.g., Cells, Incubation, Reagent, etc.); VALUE and DESCRIPTION. 1. Cells. Add 500-1,000 cells in 4 uL in growth media (DMEM High Glucose, No Phenol Red media + 10% heat-inactivated FBS + 1% Pen/Strep supplemented media) per well into Greiner 1536-well white/solid bottom high base, TC-treated plates. 2. Compounds. Library compounds and controls added at 23nL per well, transferred by Pin Tool. 3. Incubation. Incubate plates at 37C, 5% CO2, 95% RH for 24 h. 4. Reagent. Add 3uL CellTiter-Glo per well of Greiner 1536-well plates. 5. Incubation. Incubate plates at room temperature for 15 min., protect from light. 6. Detector. FLuc luminescence measured using CCD-based camera (Viewlux). NOTES (numbers refer to Sequence numbers above; values are from representative experiments) 6. Luminescence Read: Clear filter; Exposure = 1 sec, Gain = High, Speed = Slow, Binning = 2X REFERENCES: 1. Inglese J, Shamu CE and Guy RK, Reporting data from high throughput screening of small molecule libraries, Nature Chemical Biology, 2007, 3(8): 438-441. doi.org/10.1038/nchembio0807-438 2. Yasgar A, Shinn P, Jadhav A, Auld DS, Michael S, Zheng W, Austin CP, Inglese J and Simeonov A, Compound Management for Quantitative High-Throughput Screening. J. Assoc. Lab. Auto., 2008, 13: 79-89. doi: 10.1016/j.jala.2007.12.004
(Quantitative high-throughput screening tests each substance at several concentrations.)
Regarding `CCOCCCNC(=O)c1c(NC(=O)c2nc(SC)ncc2Cl)sc2c1CCCC2`, the “activity change, negative = viability loss” value was -11.1%.
For `CCOC(=O)c1c(C)[nH]c(CCC(=O)NCCCN2CCN(c3cc(C)ccc3C)CC2)c1C`, the Potency was 30.6 µM (active).
Consider `Cc1ccc(OCCSc2nc3ccc(NC(=O)COc4ccc(C)cc4)cc3s2)cc1`, for which the “activity change, negative = viability loss” value was 1.55%.
The same measure, in the same setting: the same measure for `Cc1cccc(Nc2cc(C)nc(-n3nc(C)cc3C)n2)c1`: -29.4%; for `Cc1ccc(CCNC(=O)C2CCN(c3nnc(-n4cccc4CNc4ccc(C)cc4)s3)CC2)cc1`: -3.6%; for `Cc1ccc(C)n1-c1nnc(N2CCC(C(=O)NCc3ccccc3Cl)CC2)s1`: -17%.
The same measure, in the same setting: under `O=C(NCCCN1CCN(c2cccc(Cl)c2)CC1)c1nnc(Cc2ccc(F)cc2Cl)o1` stands -16.8%; under `Cc1cc(OCC(=O)NCC2(N(C)C)CCCCC2)cc(C)c1Cl`, -10.4%.
For `Cc1nnc(SCC(=O)NCc2ccccc2Cl)c2nn(-c3ccccc3)c(C)c12`, the “activity change, negative = viability loss” value is 9.7%.
`COc1ccc(C2Sc3ccccc3NC3=C2C(=O)c2ccccc23)c(OC)c1OC` (stereo not drawn): the “activity change, negative = viability loss” value is -4.14%.
For the compound `COc1cccc(NC(=O)CSC2=Nc3ccccc3C3=NC(CC(=O)NC4CCCCC4)C(=O)N23)c1` (stereo not drawn), the “activity change, negative = viability loss” value is -8.7%.
Consider `CCOC(=O)c1ccc(N2C(=O)c3n[nH]c(C)c3C2c2ccc(O)c(OC)c2)cc1` (stereo not drawn), for which the “activity change, negative = viability loss” value was 8.57%.
Regarding `COc1ccccc1Nc1c2c(nc3ccc(NC(=O)/C=C/c4cc(OC)c(OC)c(OC)c4)cc13)CCCC2`, the Potency is 17.2 µM (active).
Take `Cc1ccc(Cn2c(C)c3cnn(CC(=O)NCc4ccccc4)c(=O)c3c2C)cc1`: the “activity change, negative = viability loss” value is 5.5%.
As for `Cc1ccccc1CNC(=O)CSc1nnc(C)c2c(C)n(-c3ccccc3)nc12`, the “activity change, negative = viability loss” value is 2.28%.
The same measure, in the same setting: the same measure for `CC(C)(C)c1ccc(C(=O)NCC(c2ccco2)S(=O)(=O)c2ccc(F)cc2)cc1` (stereo not drawn): -5.87%; for `Cc1sc(C2C(C#N)=C(N)N(c3cccc(Cl)c3)C3=C2C(=O)CCC3)cc1CN1CCOCC1` (stereo not drawn): -21.2%.
For `CC(=O)N1CCCc2cc(S(=O)(=O)N3CCCC(C(=O)N4CCN(c5cccc(Cl)c5)CC4)C3)ccc21` (stereo not drawn), the Potency is 27.3 µM (active).
In the case of `COc1ccc(CCNC(=O)c2cc(=O)c3c(C)cc(C)cc3o2)cc1OC`, the “activity change, negative = viability loss” value is -7.68%.
As for `CCCS(=O)(=O)c1ncc(Cl)c(C(=O)Nc2scc(-c3ccccc3)c2C(=O)OCC)n1`, the Potency was 27.3 µM (active).
On to `O=C(c1ccc2c(c1)N(Cc1ccc(F)cc1)C(=O)c1ccccc1S2(=O)=O)N1CCN(c2ccccn2)CC1`, for which the “activity change, negative = viability loss” value was 8.53%.
For `CCC1=Nc2cc(C(=O)NCCCOC(C)C)ccc2Sc2ccc(C)cc21`, the “activity change, negative = viability loss” value is 12.9%.
For `COc1ccc(-c2onc(C)c2C)cc1S(=O)(=O)NCC1CCN(Cc2cccc(F)c2)CC1`, the “activity change, negative = viability loss” value was -28.1%.
The same measure, in the same setting: the same measure for `CCc1ccc(NC(=O)CN2CCSc3ccc(S(=O)(=O)N4CCCC4)cc32)cc1`: -8.45%.
On to `CCCn1c(=N)c(C(=O)NCc2ccccc2)cc2c(=O)n3cccc(C)c3nc21`, for which the “activity change, negative = viability loss” value was -5.14%.
On to `CCOc1ccc(NC(=O)c2c(NC(=O)Cc3ccccc3)sc3c2CCC(C)C3)cc1` (stereo not drawn), for which the “activity change, negative = viability loss” value is -9.38%.
Take `CCOC(=O)C1CCN(C(=O)CSc2c3c(nc4ccc(Cl)cc24)CCCC3)CC1`: the “activity change, negative = viability loss” value is 2.06%.
Regarding `Cc1cc(F)ccc1NS(=O)(=O)c1ccc(-n2cccn2)cc1`, the “activity change, negative = viability loss” value was -2.74%.
For the compound `O=C(c1ccc(C(F)(F)F)cc1)N1CCC(c2nc(-c3ccc(S(=O)(=O)N4CCCC4)cc3)no2)CC1`, the “activity change, negative = viability loss” value was -11.1%.
In the case of `COc1cccc(NC(=O)N(Cc2cn(C)c3ccccc23)C2CCCCCC2)c1`, the “activity change, negative = viability loss” value was 2.35%.
Consider `CCC1CCCCN1CCCNC(=O)c1cc2c(Cl)nc3ccccc3c2s1` (stereo not drawn), for which the “activity change, negative = viability loss” value was -4.86%.
In the case of `Cc1ccc(NC(=O)c2nc(S(=O)(=O)Cc3cccc(C)c3)ncc2Cl)cc1`, the Potency is 30.6 µM (active).
In the case of `O=S(=O)(c1ccc(Cl)cc1)c1nnn2c1nc(NC1CCCC1)c1sccc12`, the “activity change, negative = viability loss” value was 0.836%.
